Compounds with a hit are over-represented: about 3% of the library has one in this group of screens.
HMGR II inh = blocks class II HMG-CoA reductase of Enterococcus faecalis. hit rate 0.41% among 190,000. purified E. faecalis HMGR, NADPH absorbance 340 nm kinetic. inhibition, % at 10 µM;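 active = inhibition above a set limit, the median over all tested compounds plus 3 SD, cut at about 9.5% in these data; inconclusive = no clear call, values can overlap the other calls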;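 note: enzyme runs in reverse so mevalonate oxidation gives rising NADPH absorbance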
ROMK mod = modulators of human ROMK potassium channel; P48048; hit rate 2% among 130,000; Tet-inducible ROMK, thallium flux fluorescence; actives lie on both sides; AID 1918; B-score at 10 µM;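 active = signal ratio slope over the read window, or its plate-corrected B-score, at least 3 SD from the plate mean, either direction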;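 note: B-score of the F/F0 ratio slope over 7 to 12 s after thallium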
Target sequence (P48048 whole entry, looked up): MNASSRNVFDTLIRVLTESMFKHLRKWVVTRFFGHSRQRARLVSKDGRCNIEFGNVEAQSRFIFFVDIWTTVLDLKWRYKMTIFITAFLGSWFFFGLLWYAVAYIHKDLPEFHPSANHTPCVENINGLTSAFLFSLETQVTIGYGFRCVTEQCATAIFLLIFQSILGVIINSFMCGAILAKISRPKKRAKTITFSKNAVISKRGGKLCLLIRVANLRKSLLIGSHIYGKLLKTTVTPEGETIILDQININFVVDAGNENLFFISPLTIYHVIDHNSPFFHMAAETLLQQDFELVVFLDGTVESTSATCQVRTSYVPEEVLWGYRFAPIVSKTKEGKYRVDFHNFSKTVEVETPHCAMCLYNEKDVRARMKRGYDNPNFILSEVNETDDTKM
zVAD death inh = L929 zVAD cell death inhibition; L929 zVAD necroptosis rescue, ATP luminescence, 24 h; with zVAD 60 µM; viability rescue, % at 10 µM; hit rate 0.38% among 220,000;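 active = activation, scaled between plate controls, above about 75%, limit read from the data; inactive = activation under that limit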
TNF necrop inh = TNF-alpha cell death inhibition in Jurkat FADD-/- cells. Jurkat FADD-/- TNF necroptosis rescue, ATP luminescence, 24 h; 0 = TNF only, 100 = no-TNF cells. activation (protection from cell death), % at 10 µM. hit rate 0.068% among 220,000;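 active = activation, meaning protection from cell death, of at least 50% relative to plate controls; inactive = activation below 50%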;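 note: necroptosis triggered by 40 ng/mL TNF-alpha added together with compound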
14-3-3 Bad PPI = disrupts binding of bovine 14-3-3 zeta to phospho-Bad peptide | inhibition, % at 21.7 µM | hit rate 0.71% among 220,000 | AID 781 | TR-FRET 14-3-3zeta/Dy647-pBad peptide displacement, 1 h;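 active = inhibition above about 70%, limit read from the data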
Target sequence (P63103 whole entry, looked up): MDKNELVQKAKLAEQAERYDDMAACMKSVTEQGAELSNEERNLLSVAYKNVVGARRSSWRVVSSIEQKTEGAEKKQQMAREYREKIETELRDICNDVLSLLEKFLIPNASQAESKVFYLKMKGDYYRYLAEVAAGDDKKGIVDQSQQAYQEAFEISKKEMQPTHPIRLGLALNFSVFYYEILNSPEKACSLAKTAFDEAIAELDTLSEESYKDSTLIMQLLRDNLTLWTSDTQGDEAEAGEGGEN
m-calpain inh = blocks pig calpain II enzyme activity | purified calpain II, fluorogenic peptide substrate, 30 min | inhibition, % at 16 µM | hit rate 0.37% among 220,000 | AID 1236;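 active = inhibition above about 50%, limit read from the data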
ROMK hit retest = retested hit modulating human ROMK potassium channel; shares compounds with ROMK mod; ROMK thallium flux, fluorescence ratio; stronger effect = lower value; normalized thallium flux (F/F0 slope) at 10 µM; hit rate 54% among 3,000; AID 1917;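 active = Flux at 10 µM at least 3 SD below or above vehicle control mean in one or both replicates; inconclusive = no clear call, values can overlap the other calls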
A number is an active result; 0 = inactive; ? = inconclusive; - = no result given.

SMILES	HMGR II inh	ROMK mod	zVAD death inh	TNF necrop inh	14-3-3 Bad PPI	m-calpain inh	ROMK hit retest
Cc1cc(N2CCOCC2)nc(NCc2ccccc2)n1	0	-	0	0	0	0	-
Cc1ccc(C)c(N2CCN(S(=O)(=O)c3ccc4[nH]c(=O)c(=O)[nH]c4c3)CC2)c1	0	3.86	0	0	0	0	?
Nc1ccccc1-c1n[nH]c(=S)s1	0	0	0	0	0	0	-
Cc1[nH]c2ccccc2c1CC(=O)O	0	0	0	0	0	0	-
Cn1nnnc1SCCNCc1ccccc1OCc1ccc(F)cc1	0	-3.82	0	0	0	0	0.0589
O=S1(=O)CCC(NC(=S)SCCOc2ccccc2)C1 (centres undefined)	0	-4.99	0	0	0	0	0.068
O=C(C1CCN(S(=O)(=O)c2cnc[nH]2)CC1)N(CCc1ccccc1)Cc1ccccc1	0	0	0	0	0	0	-
COc1ccc(NC(=O)Cn2nnc(C(=O)Nc3ccccc3C)c2N)cc1	0	-	0	0	0	0	-
CCc1ccc2[nH]c(=O)c(CN(Cc3ccccc3OC)C(=O)Nc3ccccc3OC)cc2c1	0	0.96	0	0	0	0	0
CCOC(=O)CSC1=NC(=O)/C(=C\c2ccc(OC(C)=O)cc2)S1	0	-	0	0	0	0	0.0401
O=C(CSc1nnc(-c2ccc(F)cc2)o1)N1CCN(C(=O)c2ccco2)CC1	0	-	0	0	0	0	-
Nc1cc(=O)[nH]c(SCC(=O)N2CCCCC2)n1	0	0	0	0	0	0	-
COC(=O)CCCC1=CC2=C(c3ccccc3)C(=O)C(C)(OC(=O)C3CCCC3)C(=O)C2=CN1C(CO)CO (centres undefined)	-	-	0	0	0	0	-
NS(=O)(=O)c1ccc(NC(=O)COC(=O)c2ccc(Cl)cc2[N+](=O)[O-])cc1	-	-	0	0	0	0	-
CC(C)(C)C1CCc2c(sc(NC(=O)C3CC=CCC3C(=O)O)c2C#N)C1 (centres undefined)	0	-3.52	0	0	0	0	?
CCCCCc1ccc(OCCCC[n+]2ccc(C)cc2)c(CCCCC)c1	0	-5.65	0	0	0	0	0.0474
CC(=O)n1nc(-c2ccccc2)nc1NCc1ccc(N(C)C)cc1	0	0	0	0	0	0	-
O=C(/C=C/c1ccco1)Nc1ccccn1	0	1.8	0	0	0	0	0
COc1c(C)cc(C(=O)C2CCCN(C(=O)CCc3scnc3C)C2)cc1C (centres undefined)	0	0	0	0	0	0	-
CCOc1cc(CNCc2cccnc2)ccc1OCC(=O)NC(C)(C)C	0	0	0	0	0	0	-
Cc1ccc(N(C(=O)c2cc3ccccc3oc2=O)C2C=CS(=O)(=O)C2)cc1 (centres undefined)	0	-	0	0	0	0	-
COc1cc(NC(=O)CN2CCN(c3ccccc3O)CC2)c(C)cc1[N+](=O)[O-]	0	-4.41	0	0	0	0	0.0491
COc1ccc(NC2c3ncccc3C(=O)N2Cc2cccs2)cc1 (centres undefined)	0	-	0	0	0	0	-
O=C(CSc1nnc(-c2ccc(S(=O)(=O)N3CCCC3)cc2)n1CC1CCCO1)NC1CC1 (centres undefined)	0	-	0	0	0	0	0
S=C(NCCc1ccccc1)NC1CC2CCC(C1)N2Cc1ccccc1 (centres undefined)	0	-2.33	0	0	0	0	0.0571
SMILES	HMGR II inh	ROMK mod	zVAD death inh	TNF necrop inh	14-3-3 Bad PPI	m-calpain inh	ROMK hit retest
CC(=O)Oc1oc(-c2ccccc2)nc1C=Nc1ccc(N(C)C)cc1	-	-	0	0	0	0	0.0597
Cc1ccc(C(C)C)c(OCC(=O)Nc2ccccc2N2CCN(C)CC2)c1	0	-2.88	0	0	0	0	0.066
COc1cc(/C=N/Nc2ccccc2)ccc1OC(=O)c1cccs1	-	-	0	0	0	0	-
Cc1cc(NC(=O)c2c(-c3c(Cl)cccc3Cl)noc2C)n(C)n1	-	-	0	0	0	0	-
Cc1cccc(NC(=O)Nc2ccc(S(N)(=O)=O)cc2)c1	-	0	0	0	0	0	-
O=C(COc1ccc(Cl)cc1)N/N=C/CCc1ccccc1	0	0	0	0	0	0	-
CCN(CC)S(=O)(=O)c1cccc(NC(=O)COc2ncnc3sccc23)c1	0	0	0	0	0	0	-
CC1=NOC(=O)/C1=C\c1ccc(-c2ccccc2Br)o1	0	-8.7	0	0	0	0	0.062
COC(=O)c1ccccc1NC(=S)N(Cc1ccc2c(c1)OCO2)Cc1cc2ccc(OC)cc2[nH]c1=O	0	0	0	0	0	0	-
CCCCOC(=O)Cn1c(=O)c2c(nc3n2CCCCN3c2ccc(C)cc2)n(C)c1=O	0	-	0	0	0	0	0.061
CCOC(=O)C1=C(N)OC(CCl)=C(C#N)C1c1ccsc1 (centres undefined)	0	-3.47	0	0	0	0	0.0602
OC1CCN(c2cc(-c3ccccc3)nc3cc(-c4ccc(F)cc4)nn23)CC1	0	0	0	0	0	0	-
CCSc1nnc(NC(=O)C(C(F)(F)F)C(F)(F)F)s1	0	0	0	0	0	0	-
Cc1cc(C(=O)CSc2nnnn2-c2ccc(O)cc2)c(C)n1C	0	0	0	0	0	0	-
COc1cc(C(=O)Nc2ccc(S(=O)(=O)Nc3ncccn3)cc2)c([N+](=O)[O-])cc1OC	0	0	0	0	0	0	-
COc1ccc(NS(=O)(=O)c2ccc(/C=C/C(=O)O)cc2)cc1S(=O)(=O)N1CCOCC1	-	-	0	0	0	0	-
COC(=O)CSc1nc(-c2ccccc2)nc2ccccc12	0	0	0	0	0	0	-
CC(C)CNC(=S)NC1CC2CCC(C1)N2Cc1ccccc1 (centres undefined)	0	-	0	0	0	0	-
COc1cc(CN(C)Cc2ccccc2)cc(OC)c1O	0	0	0	0	0	0	-
CCN(CC)S(=O)(=O)c1ccc(Cl)c(NC(=O)COC(=O)c2ccc(O)cc2)c1	0	0	0	0	0	0	0
C=CCN1c2ccccc2[C@]23C[C@@H](C(=O)OC)N(C(=O)c4cccs4)C2=NC(C(=O)OC)=C(C(=O)OC)[C@H]13	-	-	0	0	0	0	-
CCOc1ccc(NC(=O)NC(=O)N(C)S(=O)(=O)c2ccc(C)cc2)cc1	0	-2	0	0	0	0	0
O=C(Nc1sc2c(c1C(=O)c1ccccc1)CCCC2)c1cccnc1	0	-3.72	0	0	0	0	0.0675
Cc1nn(-c2ccccc2)c(N2CCCC2)c1/C=N/NC(=O)c1cccc(S(=O)(=O)Nc2ccc(Cl)cc2)c1	0	-	0	0	0	0	0
CCSc1nnc(NC(=O)C(CC)(C(F)(F)F)C(F)(F)F)s1	0	0	0	0	0	0	0
O=C(O)c1cc(N2C(=O)C3CC=CCC3C2=O)ccc1NCc1cccnc1 (centres undefined)	0	2.6	0	0	0	0	0
Cc1cc(Sc2ncnc(N)c2[N+](=O)[O-])ncn1	0	-0.97	0	0	0	0	0
